Laboratory results published in the supplement of paper PMC13380429.
Structures can show the parent of a compound that is named as a salt.

Tests used:
[1] = test system: Vero E6 infected with SARS-CoV-2; test: inhibition of SARS-CoV-2 cytopathic effect; higher = more antiviral protection, active = above 15; settings: 48 h
[2] = test system: Vero E6 infected with SARS-CoV-2; test: morphology score (similarity to uninfected cells); higher = more like uninfected cells; settings: 24 h
[3] = test system: Vero E6 infected with SARS-CoV-2; test: SARS-CoV-2 infection rate relative to infected DMSO; higher = more infection, active = 60 or less; settings: 24 h

Row | SMILES | inhibition of SARS-CoV-2 cytopathic effect ([1]; 1 nM) | inhibition of SARS-CoV-2 cytopathic effect ([1]; 8.33 nM) | inhibition of SARS-CoV-2 cytopathic effect ([1]; 100 nM) | inhibition of SARS-CoV-2 cytopathic effect ([1]; 833.33 nM) | inhibition of SARS-CoV-2 cytopathic effect ([1]; 10000 nM) | morphology score [2] | SARS-CoV-2 infection rate [3]
1 | O=C([O-])c1ccccc1-c1c2cc(Br)c(=O)cc-2oc2[c]([Hg+])c([O-])c(Br)cc12.[Na+].[Na+].[OH-] [merbromin] | -11.2% (inactive) | -13.3% (inactive) | -11.5% (inactive) | – | – | – | –
2 | COc1ccc(-c2ccc3c(N4CCOC[C@@H]4C)nc(N4CCOC[C@@H]4C)nc3n2)cc1CO | -1.08% (inactive) | -2.46% (inactive) | -3.62% (inactive) | -4.35% (inactive) | -6.56% (inactive) | – | –
3 | CCCCC(CC)COc1ccc(-c2nc(-c3ccc(OC)cc3)nc(-c3ccc(OCC(CC)CCCC)cc3O)n2)c(O)c1 (stereo not given) [bemotrizinol] | 1.11% (inactive) | 3.46% (inactive) | 1.8% (inactive) | – | – | – | –
4 | CCOc1ccc(/C=C2\NCCc3cc(OCC)c(OCC)cc32)cc1OCC [drotaverine] | 1.53% (inactive) | 2.33% (inactive) | -0.04% (inactive) | 2.62% (inactive) | 0.78% (inactive) | – | –
5 | O=C(Nc1ccc(Cl)cc1)Nc1cccc(-c2cccc(N3CCCC3)n2)c1 | 1% (inactive) | 1.53% (inactive) | -2.03% (inactive) | -4.04% (inactive) | -6.24% (inactive) | – | –
6 | COC[C@H](C)Oc1cc(O[C@@H](C)Cc2ccccc2)cc(C(=O)Nc2ccc(C(=O)O)cn2)c1 | -1.62% (inactive) | 2.26% (inactive) | 1.23% (inactive) | -0.06% (inactive) | 0.06% (inactive) | – | –
7 | COc1ccc(-n2nc(CCC(=O)N(C)O)cc2-c2ccc(Cl)cc2)cc1 [tepoxalin] (0.833333 µM) | – | – | – | – | – | 0.0433 | 104% (inactive)
8 | Cl[C@H]1[C@H](Cl)[C@@H](Cl)[C@@H](Cl)[C@H](Cl)[C@H]1Cl [lindane] | -2.48% (inactive) | -1.41% (inactive) | -0.79% (inactive) | – | – | – | –
9 | CCn1c(=O)/c(=C2\Sc3ccccc3N2C)s/c1=C\c1cccc[n+]1CC (10 µM) | – | – | – | – | – | 0.136 | 106% (inactive)
10 | O=[N+]([O-])c1cc([As](=O)(O)O)ccc1O [roxarsone] | -3.44% (inactive) | -2.76% (inactive) | -4.83% (inactive) | – | – | – | –
11 | CCNC(=O)[C@@H]1CCCN1C(=O)[C@H](CCCNC(=N)N)NC(=O)[C@H](CC(C)C)NC(=O)[C@@H](C)NC(=O)[C@H](Cc1ccc(O)cc1)NC(=O)[C@H](CO)NC(=O)[C@H](Cc1c[nH]c2ccccc12)NC(=O)[C@H](Cc1cnc[nH]1)NC(=O)[C@@H]1CCC(=O)N1 [alarelin] (10 µM) | – | – | – | – | – | -0.246 | 114% (inactive)
12 | CC(C)(Oc1ccc(C2CC2(Cl)Cl)cc1)C(=O)O (stereo not given) [ciprofibrate] (10 µM) | – | – | – | – | – | -0.0908 | 109% (inactive)
13 | O=C(C[S+]([O-])C(c1ccccc1)c1ccccc1)NO (stereo not given) [adrafinil] | -1.03% (inactive) | -1.5% (inactive) | -3.32% (inactive) | 1.58% (inactive) | -1.53% (inactive) | – | –
14 | COc1ccccc1N1CCN(CCCCNC(=O)c2ccc(-c3ccc(C(C)=O)cc3)cc2)CC1 | -1.49% (inactive) | -3.1% (inactive) | -4.98% (inactive) | -6.69% (inactive) | -6.57% (inactive) | – | –
15 | CC(C)Oc1ccc(Cc2ccc(NC3=NCCN3)cc2)cc1 | 0.38% (inactive) | 0.26% (inactive) | 2.45% (inactive) | 0.98% (inactive) | -0.97% (inactive) | – | –
16 | CC[C@H](C)[C@@H]([C@@H](CC(=O)N1CCC[C@H]1[C@H](OC)[C@@H](C)C(=O)N[C@@H](Cc1ccccc1)c1nccs1)OC)N(C)C(=O)[C@@H](NC(=O)[C@H](C(C)C)N(C)C)C(C)C [dolastatin-10] | -1.47% (inactive) | 0.79% (inactive) | -2.31% (inactive) | -3% (inactive) | 0.49% (inactive) | – | –
17 | Cc1nnc2n1-c1sc(CCC(=O)N3CCOCC3)cc1C(c1ccccc1Cl)=NC2 [apafant] | 2.67% (inactive) | -1.44% (inactive) | 0.93% (inactive) | 1.94% (inactive) | 29% (active) | – | –
18 | CN(C)C(=O)COC(=O)Cc1ccc(OC(=O)c2ccc(NC(=N)N)cc2)cc1 [Camostat mesylate] | 0.94% (inactive) | -0.39% (inactive) | -0.94% (inactive) | 1.08% (inactive) | -0.11% (inactive) | – | –
19 | C#Cc1cccc(Nc2ncnc3cc(OC)c(OCCCCCCC(=O)NO)cc23)c1 | 1.1% (inactive) | 5.38% (inactive) | -0.94% (inactive) | -6.89% (inactive) | -28% (inactive) | – | –
20 | O=C(O)c1ccccc1NCCc1ccccc1 [tromaril] | -2.04% (inactive) | 0.78% (inactive) | 1.18% (inactive) | 1.39% (inactive) | 1.35% (inactive) | – | –

Row | SMILES | inhibition of SARS-CoV-2 cytopathic effect ([1]; 1 nM) | inhibition of SARS-CoV-2 cytopathic effect ([1]; 8.33 nM) | inhibition of SARS-CoV-2 cytopathic effect ([1]; 100 nM) | inhibition of SARS-CoV-2 cytopathic effect ([1]; 833.33 nM) | inhibition of SARS-CoV-2 cytopathic effect ([1]; 10000 nM) | morphology score [2] | SARS-CoV-2 infection rate [3]
21 | Nc1ccc([As](=O)(O)O)cc1 [arsanilic-acid] | 0.07% (inactive) | 1.05% (inactive) | -1.33% (inactive) | -2.25% (inactive) | -0.8% (inactive) | – | –
22 | c1ccc(NCc2ccc(CNc3ccccn3)cc2)nc1 | 0.1% (inactive) | 0.65% (inactive) | -3.43% (inactive) | -0.24% (inactive) | -0.68% (inactive) | – | –
23 | COc1cc2/c(=N/c3ccc(Br)cc3F)nc[nH]c2cc1OCC1CCN(C)CC1 [vandetanib] | -1.28% (inactive) | 2.63% (inactive) | -1.67% (inactive) | -6.04% (inactive) | -3.93% (inactive) | – | –
24 | O=c1[nH]c(=O)n([C@H]2C[C@H](O)[C@@H](CO)O2)cc1I [idoxuridine] | 1.04% (inactive) | -1.19% (inactive) | 2.65% (inactive) | -0.31% (inactive) | -2.33% (inactive) | – | –
25 | N#CC(=C(/N)Sc1ccccc1N)/C(C#N)=C(/N)Sc1ccccc1N | -0.64% (inactive) | 0.76% (inactive) | 2.1% (inactive) | -3.9% (inactive) | -8.7% (inactive) | – | –
26 | N[C@@H]1CCCN(c2c(/C=C3\SC(=O)NC3=O)cccc2-c2ccccc2)C1 | 3.5% (inactive) | -3.14% (inactive) | -1.57% (inactive) | -0.89% (inactive) | 0% (inactive) | – | –
27 | O=C(O)C(=O)Nc1cccc(-c2nnn[nH]2)c1 [acitazanolast] | -1.24% (inactive) | -0.89% (inactive) | -0.76% (inactive) | -1.09% (inactive) | -0.46% (inactive) | – | –
28 | CC[C@H]1OC(=O)[C@H](C)[C@@H](O[C@H]2C[C@@](C)(OC)[C@@H](O)[C@H](C)O2)[C@H](C)[C@@H](O[C@@H]2O[C@H](C)C[C@H](N(C)C)[C@H]2O)[C@](C)(O)C[C@@H](C)CN(C)[C@H](C)[C@@H](O)[C@]1(C)O [azithromycin] | 0.31% (inactive) | 1.86% (inactive) | 2% (inactive) | 0.56% (inactive) | 0.92% (inactive) | – | –
29 | Cc1ccc(-c2ccc(C)cn2)nc1 [abametapir] | -4.6% (inactive) | 1.76% (inactive) | -1.42% (inactive) | -3.2% (inactive) | -1.76% (inactive) | – | –
30 | CCN1CCCC(OC(=O)C(c2ccccc2)c2ccccc2)C1 (stereo not given) [piperidolate] | -8.23% (inactive) | -7.13% (inactive) | -7.85% (inactive) | -6.63% (inactive) | -10.7% (inactive) | – | –
31 | Cc1ccc(NC(=O)c2ccc(CN3CCN(C)CC3)cc2)cc1Nc1nc(-c2cccnc2)cs1 [masitinib] | 1.41% (inactive) | 0.48% (inactive) | 1.05% (inactive) | 1.93% (inactive) | 44.8% (active) | – | –
32 | Cc1cc(OCC(=O)O)cc(C)c1Cc1ccc(O)c(C(C)C)c1 [sobetirome] | 1.8% (inactive) | -0.19% (inactive) | -3.41% (inactive) | -2.42% (inactive) | -2.77% (inactive) | – | –
33 | O=C1OC(OC(=O)c2cccnc2Nc2cccc(C(F)(F)F)c2)c2ccccc21 (stereo not given) [talniflumate] | 2.12% (inactive) | -1.23% (inactive) | -2.09% (inactive) | 0.94% (inactive) | 0.53% (inactive) | – | –
34 | NC1(Cc2ccc(Cl)cc2)CCN(c2ncnc3[nH]ccc23)CC1 | -1.05% (inactive) | 0.05% (inactive) | -0.65% (inactive) | 0.89% (inactive) | -9.28% (inactive) | – | –
35 | O=C(O)c1cc(O)c(O)c(O)c1 [gallic-acid] | -1.87% (inactive) | 0.61% (inactive) | 3.05% (inactive) | -1.88% (inactive) | 6.6% (inactive) | – | –
36 | Nc1cccc(-c2cc3c(Oc4cccc(O)c4)ncnc3[nH]2)c1 | 4.09% (inactive) | 0.18% (inactive) | -2.41% (inactive) | -3.87% (inactive) | -11.4% (inactive) | – | –
37 | Cc1ccc(S(=O)(=O)NC(=O)NN2CC3CCCC3C2)cc1 (stereo not given) [gliclazide] | 0.85% (inactive) | 1.91% (inactive) | 1.12% (inactive) | 2.55% (inactive) | 2.6% (inactive) | – | –
38 | CCc1ccc(C2=CC(C)(C)Sc3ccc(C#Cc4ccc(C(=O)O)cc4)cc32)cc1 | 0.1% (inactive) | 2.14% (inactive) | 1.4% (inactive) | 1.53% (inactive) | 3.68% (inactive) | – | –
39 | Cc1cc(CCC[C@H](CC(=O)NO)C(=O)N[C@H](C(=O)N[C@H](C)c2ccccc2)C(C)(C)C)ccc1-c1ccccc1 | -1.73% (inactive) | -2.08% (inactive) | -3.51% (inactive) | -2.76% (inactive) | -13% (inactive) | – | –
40 | CC(=O)Nc1ccc(OC[C@](C)(O)C(=O)Nc2ccc([N+](=O)[O-])c(C(F)(F)F)c2)cc1 [andarine] | -0.84% (inactive) | -0.36% (inactive) | -2.49% (inactive) | -1.89% (inactive) | -1.92% (inactive) | – | –
